Source: PubChem BioAssay (EPA / NIEHS)
Active and inactive are the calls of the source. How the source made its calls: active means hit-call score of the fitted dose curve at least 0.9, where 1 is the maximum; inactive means score below 0.9.

Legend:
[1] = ATG_M_61_CIS: Attagene CIS-FACTORIAL HepG2 Assay for M61 Transcription Factor (Internal Marker) (AID 2282937); conditions: HepG2 Attagene CIS-FACTORIAL M61 internal marker reporter; actives raise or lower the signal
Summary of the method: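 Cells were transfected with reporter units under cis-regulatory promoters, treated with chemicals for 24 h, then lysed for RNA. Reporter transcripts were quantified by RT-PCR and capillary electrophoresis, and activity was fitted bidirectionally against DMSO.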

[2] = ATG_EGR_CIS: Attagene CIS-FACTORIAL HepG2 Assay for human Early Growth Response 1 (EGR1) (AID 2282938); conditions: HepG2 Attagene CIS-FACTORIAL EGR reporter mRNA; actives raise or lower the signal
Summary of the method: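 Endogenous TF activity in HepG2 liver cells was gauged through cis-promoter reporter constructs transiently transfected. After 24 h dosing, reporter mRNA was quantified by RT-PCR and capillary electrophoresis, and curves fitted in both directions versus DMSO.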

[3] = ATG_M_19_CIS: Attagene CIS-FACTORIAL HepG2 Assay for M19 Transcription Factor (Internal Marker) (AID 2282939); conditions: HepG2 Attagene CIS-FACTORIAL M19 internal marker reporter; actives raise or lower the signal
Summary of the method: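 Internal marker readout, fitted in both directions against DMSO, from HepG2 cells carrying transfected cis-element reporter constructs; RT-PCR and capillary electrophoresis of reporter mRNA after 24 h exposure.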

[4] = ATG_Ets_CIS: Attagene CIS-FACTORIAL HepG2 Assay for human Erythroblast Transformation Specific (ETS) (AID 2282941); conditions: HepG2 ETS cis-reporter transcription, actives raise or lower the signal
Summary of the method: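 After transient cis-reporter transfection, HepG2 cells receive test chemical for 24 h. Reporter mRNA levels, measured by RT-PCR and capillary electrophoresis fluorescence, are analysed bidirectionally relative to the DMSO baseline.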

[5] = target: Hepatocyte nuclear factor 3-beta (Homo sapiens) (UniProt Q9Y261); assay: ATG_FoxA2_CIS: Attagene CIS-FACTORIAL HepG2 Assay for human Forkhead box A2 (FOXA2) (AID 2282942); conditions: HepG2 cis-reporter transcription factor activity, 24 h; actives raise or lower the signal
Summary of the method: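 Endogenous transcription factor activity was read in HepG2 cells carrying transiently transfected cis-promoter reporter units. After 24 h dosing, reporter mRNA was quantified by RT-PCR and capillary electrophoresis, and values fitted bidirectionally versus DMSO.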

[6] = ATG_FoxO_CIS: Attagene CIS-FACTORIAL HepG2 Assay for human Forkhead box O (FoxO) (AID 2282943); conditions: HepG2 Attagene cis-reporter, FoxO element, mRNA; actives raise or lower the signal
Summary of the method: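 HepG2, transient MRTU transfection (cis element, endogenous TFs). Dose 24 h. TriZol RNA → oligo(dT) RT → PCR → 6-FAM primer extension → HpaI cut → CE. Gain/loss vs DMSO.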

[7] = ATG_GATA_CIS: Attagene CIS-FACTORIAL HepG2 Assay for human GATA Binding Protein (AID 2282944); conditions: HepG2 GATA cis-element reporter, Attagene multiplex mRNA; actives raise or lower the signal
Summary of the method: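 Reporter transcripts from a GATA cis-regulated unit, among multiplexed reporters in transfected HepG2 cells, were measured by RT-PCR with capillary electrophoresis after 24 h dosing. Induction or loss scored relative to DMSO.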

[8] = ATG_GLI_CIS: Attagene CIS-FACTORIAL HepG2 Assay for human Zinc Finger Protein GLI1 (AID 2282945); conditions: HepG2, Attagene cis-factorial reporter mRNA, GLI element; actives raise or lower the signal
Summary of the method: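 Bidirectional curve fits relative to DMSO, using reporter mRNA levels from RT-PCR plus capillary electrophoresis. Cells were HepG2 transiently carrying cis-regulated reporter constructs, harvested 24 h after dosing.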

[9] = target: Bile acid receptor (Homo sapiens) (UniProt Q96RI1); assay: ATG_IR1_CIS: Attagene CIS-FACTORIAL HepG2 Assay for human Nuclear Receptor Subfamily 1 Group H Member 4 (NR1H4), IR1 submotif (AID 2282946); conditions: IR1 reporter transcription, actives raise or lower the signal
Summary of the method: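 Cells (human HepG2) carry transiently transfected cis-promoter reporter transcription units. Compounds are incubated 24 h, total RNA is reverse-transcribed and amplified, and labelled fragments are resolved by capillary electrophoresis. Curves use DMSO as baseline.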

[10] = ATG_GRE_CIS: Attagene CIS-FACTORIAL HepG2 Assay for human Glucocorticoid Response Elements (GRE) (AID 2282947); conditions: HepG2 GRE cis-reporter, Attagene multiplex mRNA; actives raise or lower the signal
Summary of the method: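 Transient MRTU transfection of human HepG2 liver cells; cis-regulated reporters report endogenous factors. 24 h dosing → RNA isolation → RT-PCR → 6-FAM primer extension → HpaI cut → CE fragment analysis. Bidirectional fit, DMSO negative control.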

[11] = ATG_ISRE_CIS: Attagene CIS-FACTORIAL HepG2 Assay for human Interferon Regulatory Factor 1 (IRF1) binding to an Interferon-Stimulated Response Element (ISRE) (AID 2282948); conditions: HepG2 ISRE cis-reporter (Attagene), mRNA transcription readout; actives raise or lower the signal
Summary of the method: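 Quantitation relies on labelled RT-PCR fragments separated by capillary electrophoresis. Human HepG2 cells bearing cis-promoter reporter constructs were treated 24 h; DMSO served as baseline for bidirectional fitting.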

[12] = ATG_M_32_CIS: Attagene CIS-FACTORIAL HepG2 Assay for M32 Transcription Factor (Internal Marker) (AID 2282949); conditions: HepG2 Attagene cis-factorial M32 reporter, mRNA; actives raise or lower the signal;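 further: background control marker of the multiplexed CIS panel rather than a real target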
Summary of the method: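 HepG2 cells transiently transfected with multiplexed cis-regulated reporter units, dosed 24 h. Reporter mRNA quantified by RT-PCR, 6-FAM labelling, HpaI digestion and capillary electrophoresis; bidirectional fit vs DMSO.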

[13] = ATG_M_06_CIS: Attagene CIS-FACTORIAL HepG2 Assay for M06 Transcription Factor (Internal Marker) (AID 2282950); conditions: HepG2 Attagene CIS-FACTORIAL M06 internal marker reporter; actives raise or lower the signal
Summary of the method: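 Serves as a background control readout. Transfected HepG2 exposed to compounds for 24 h, then reporter transcripts quantified by fluorescent RT-PCR and capillary electrophoresis. Both directions fitted against DMSO baseline.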

[14] = target: Hepatocyte nuclear factor 6 (Homo sapiens) (UniProt Q9UBC0); assay: ATG_HNF6_CIS: Attagene CIS-FACTORIAL HepG2 Assay for human Hepatocyte Nuclear Factor 6 (HNF6) (AID 2282952); conditions: HepG2 Attagene cis-factorial HNF6 reporter transcription; actives raise or lower the signal
Summary of the method: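 HepG2, transient MRTU transfection (cis promoters); 24 h chemical exposure; total RNA → oligo(dT) RT → PCR → 6-FAM labelling → HpaI cut → CE; bidirectional fit vs DMSO.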

[15] = target: Heat shock factor protein 1 (Homo sapiens) (UniProt Q00613); assay: ATG_HSE_CIS: Attagene CIS-FACTORIAL HepG2 Assay for human Heat Shock Transcription Factor 1 (HSE) (AID 2282953); conditions: HepG2 HSE cis-reporter, Attagene RNA transcription; actives raise or lower the signal
Summary of the method: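 Endogenous transcription factor activity in transiently transfected HepG2, read as reporter mRNA by RT-PCR with fluorescent capillary electrophoresis after 24 h. Gain or loss of signal fitted versus DMSO baseline.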

[16] = ATG_MRE_CIS: Attagene CIS-FACTORIAL HepG2 Assay for human Metal Responsive Element (MRE) (AID 2282954); conditions: HepG2 MRE cis-reporter transcription, Attagene multiplex; actives raise or lower the signal
Summary of the method: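 Transient MRTU transfection of HepG2 (FuGene 6); 24 h dosing; total RNA → oligo(dT) RT, PCR, 6-FAM primer extension, HpaI cut, CE. Bidirectional fit vs DMSO.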

[17] = target: Hypoxia-inducible factor 1-alpha (Homo sapiens) (UniProt Q16665); assay: ATG_HIF1a_CIS: Attagene CIS-FACTORIAL HepG2 Assay for human Hypoxia Inducible Factor 1 (HIF1A) (AID 2282951); conditions: HepG2 Attagene cis-factorial HIF1a reporter transcription; actives raise or lower the signal
Summary of the method: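 Measures endogenous transcription-factor activity through cis-regulated reporter mRNA in HepG2. Cells dosed 24 h; transcripts quantified by RT-PCR with 6-FAM-labelled products separated by capillary electrophoresis; DMSO serves as negative control.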

[18] = ATG_PBREM_CIS: Attagene CIS-FACTORIAL HepG2 Assay for human Phenobarbital-responsive Enhancer Module (PBREM) (AID 2282955); conditions: HepG2 PBREM cis-reporter, Attagene multiplexed transcription; actives raise or lower the signal
Summary of the method: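 Fluorescence of labelled reporter cDNA fragments, resolved by capillary electrophoresis, gives mRNA induction in transfected HepG2 cells treated for 24 h; DMSO serves as negative control and baseline.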

Measured: AC50

Heat shock factor protein 1 (Homo sapiens), sequence (Q00613 whole entry, looked up): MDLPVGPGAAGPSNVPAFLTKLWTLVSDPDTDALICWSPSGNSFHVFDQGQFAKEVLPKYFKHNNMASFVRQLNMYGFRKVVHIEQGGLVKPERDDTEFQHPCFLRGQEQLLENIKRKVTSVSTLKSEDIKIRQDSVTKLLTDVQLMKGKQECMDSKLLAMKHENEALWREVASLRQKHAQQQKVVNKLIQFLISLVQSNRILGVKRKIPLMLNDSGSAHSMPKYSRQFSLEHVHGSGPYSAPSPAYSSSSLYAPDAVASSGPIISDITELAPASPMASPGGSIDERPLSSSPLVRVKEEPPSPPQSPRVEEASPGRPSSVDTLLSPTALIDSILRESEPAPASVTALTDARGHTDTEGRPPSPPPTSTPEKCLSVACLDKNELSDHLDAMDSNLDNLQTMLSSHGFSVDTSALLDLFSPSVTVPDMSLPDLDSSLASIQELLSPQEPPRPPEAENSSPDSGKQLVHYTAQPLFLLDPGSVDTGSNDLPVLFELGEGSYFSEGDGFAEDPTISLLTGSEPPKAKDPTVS
Hepatocyte nuclear factor 6 (Homo sapiens), sequence (Q9UBC0 whole entry, looked up): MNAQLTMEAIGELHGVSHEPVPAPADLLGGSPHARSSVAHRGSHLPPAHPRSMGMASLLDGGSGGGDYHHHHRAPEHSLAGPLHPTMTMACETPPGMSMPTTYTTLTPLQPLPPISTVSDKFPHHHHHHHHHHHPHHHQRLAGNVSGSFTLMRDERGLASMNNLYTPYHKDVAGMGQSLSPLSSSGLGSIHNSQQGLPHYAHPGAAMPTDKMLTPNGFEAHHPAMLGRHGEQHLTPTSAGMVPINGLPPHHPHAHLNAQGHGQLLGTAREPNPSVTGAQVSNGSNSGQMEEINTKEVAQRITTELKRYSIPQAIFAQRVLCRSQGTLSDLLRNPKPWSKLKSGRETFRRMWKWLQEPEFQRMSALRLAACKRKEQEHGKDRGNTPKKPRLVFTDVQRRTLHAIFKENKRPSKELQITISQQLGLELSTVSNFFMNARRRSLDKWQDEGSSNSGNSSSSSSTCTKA
Hypoxia-inducible factor 1-alpha (Homo sapiens), sequence (Q16665 whole entry, looked up): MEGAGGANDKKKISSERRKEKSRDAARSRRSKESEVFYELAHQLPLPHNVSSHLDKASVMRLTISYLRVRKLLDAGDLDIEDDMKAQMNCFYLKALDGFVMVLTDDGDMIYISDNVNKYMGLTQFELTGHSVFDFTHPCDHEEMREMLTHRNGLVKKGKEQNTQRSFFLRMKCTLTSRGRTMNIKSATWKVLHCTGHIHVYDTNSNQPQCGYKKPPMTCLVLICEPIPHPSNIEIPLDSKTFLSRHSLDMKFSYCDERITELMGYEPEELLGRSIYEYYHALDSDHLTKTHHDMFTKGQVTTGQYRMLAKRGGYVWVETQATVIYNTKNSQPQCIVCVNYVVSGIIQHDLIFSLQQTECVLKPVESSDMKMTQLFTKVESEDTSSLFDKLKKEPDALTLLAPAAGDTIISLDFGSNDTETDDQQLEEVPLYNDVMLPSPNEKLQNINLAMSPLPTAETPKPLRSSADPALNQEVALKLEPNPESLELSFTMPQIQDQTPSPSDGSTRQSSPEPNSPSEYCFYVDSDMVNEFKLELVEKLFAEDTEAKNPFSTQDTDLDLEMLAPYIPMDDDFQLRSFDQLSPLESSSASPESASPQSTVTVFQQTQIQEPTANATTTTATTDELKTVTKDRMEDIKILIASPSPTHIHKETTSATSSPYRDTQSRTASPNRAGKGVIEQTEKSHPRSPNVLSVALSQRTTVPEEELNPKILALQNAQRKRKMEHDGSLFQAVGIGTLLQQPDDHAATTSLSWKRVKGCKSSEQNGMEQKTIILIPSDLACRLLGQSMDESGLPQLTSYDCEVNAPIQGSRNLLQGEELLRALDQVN
Bile acid receptor (Homo sapiens), sequence (Q96RI1 whole entry, looked up, the tested form may be a part): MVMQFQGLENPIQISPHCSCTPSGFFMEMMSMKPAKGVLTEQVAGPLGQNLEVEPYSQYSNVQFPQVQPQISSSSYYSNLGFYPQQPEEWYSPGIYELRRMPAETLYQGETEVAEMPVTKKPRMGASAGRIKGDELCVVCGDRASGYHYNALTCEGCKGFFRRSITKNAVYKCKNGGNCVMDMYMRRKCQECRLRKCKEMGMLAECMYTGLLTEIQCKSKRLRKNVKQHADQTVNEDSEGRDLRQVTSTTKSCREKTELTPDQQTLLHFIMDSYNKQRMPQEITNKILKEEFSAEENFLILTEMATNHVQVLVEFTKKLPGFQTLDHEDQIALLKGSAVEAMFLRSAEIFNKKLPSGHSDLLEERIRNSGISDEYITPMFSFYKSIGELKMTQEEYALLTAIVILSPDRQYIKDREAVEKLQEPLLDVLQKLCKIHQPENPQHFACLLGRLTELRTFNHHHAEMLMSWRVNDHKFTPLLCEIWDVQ
Hepatocyte nuclear factor 3-beta (Homo sapiens), sequence (Q9Y261 whole entry, looked up): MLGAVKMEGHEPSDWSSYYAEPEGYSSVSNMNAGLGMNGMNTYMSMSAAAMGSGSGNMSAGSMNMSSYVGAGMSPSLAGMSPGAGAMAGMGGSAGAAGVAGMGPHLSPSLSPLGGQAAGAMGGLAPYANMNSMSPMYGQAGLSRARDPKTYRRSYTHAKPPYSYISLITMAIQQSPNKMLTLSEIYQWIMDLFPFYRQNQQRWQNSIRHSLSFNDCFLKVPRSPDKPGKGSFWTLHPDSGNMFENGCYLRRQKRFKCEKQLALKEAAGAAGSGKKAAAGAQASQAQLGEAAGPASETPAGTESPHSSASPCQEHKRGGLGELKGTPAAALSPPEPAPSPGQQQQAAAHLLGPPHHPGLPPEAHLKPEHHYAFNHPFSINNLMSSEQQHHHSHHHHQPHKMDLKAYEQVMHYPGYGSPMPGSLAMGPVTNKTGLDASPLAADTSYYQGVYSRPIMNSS

C[C@H]1O[C@@H](O[C@H]2[C@@H](O)C[C@H](O[C@H]3[C@@H](O)C[C@H](O[C@H]4CC[C@@]5(C)[C@H](CC[C@@H]6[C@@H]5C[C@@H](O)[C@]5(C)[C@@H](C7=CC(=O)OC7)CC[C@]65O)C4)O[C@@H]3C)O[C@@H]2C)C[C@H](O)[C@@H]1O
active: [2] 163 nM | [4] 145 nM | [6] 202 nM | [7] 335 nM | [9] 253 nM | [10] 3300 nM | [11] 179 nM | [15] 194 nM | [16] 182 nM
inactive: [1] | [3] | [5] | [8] | [12] | [13] | [14]

Nc1ccn([C@H]2CS[C@@H](CO)O2)c(=O)n1
not listed: [9]
inactive: all other assays above

Clc1ccc(C(c2ccccc2Cl)C(Cl)Cl)cc1 (centres undefined)
active: [3] 100000 nM | [6] 69800 nM | [8] 53700 nM | [9] 43800 nM | [11] 60900 nM | [16] 171000 nM
not listed: [1] | [10] | [17]
inactive: all other assays above

Cc1c(C2(c3cc(Br)c(O)c(Br)c3C)OS(=O)(=O)c3ccccc32)cc(Br)c(O)c1Br
not listed: [3]
inactive: all other assays above

O=Cc1ccccc1S(=O)(=O)O
not listed: [3] | [9]
inactive: all other assays above

CCNCCO
not listed: [12] | [18]
inactive: all other assays above

Nc1ccc(Cl)c([N+](=O)[O-])c1
not listed: [18]
inactive: all other assays above
